Rows were chosen to be rich in hits. Some 1.3% of all compounds tested hit in one or more screens of this group.
CCHF vOTU inh-1 = CCHFV vOTU protease inhibition; Pep-AMC fluorescence; inhibition, % at 11.5 µM; 370,000 compounds, 0.55% hits
3CLpro inhibitor = SARS-CoV 3CLpro protease inhibition; P0C6X7; recombinant SARS-CoV 3CLpro, quenched FRET peptide cleavage; inhibition, % at 6 µM; 290,000 compounds, 0.14% hits; AID 1706; in the data active means inhibition above about 12%
PrPC surface inh = inhibitors of human cell surface prion protein PrPC; P04156; TR-FRET read-out; inhibition, % at 13.8 µM; 370,000 compounds, 0.43% hits; AID 720596; in the data active means inhibition above about 24%
PrP UTR inh = inhibition of PrP 5' UTR reporter expression; cell-based PrP 5' UTR mRNA reporter, plate reader; AID 488862; 340,000 compounds, 0.35% hits; inhibition, % (no concentration beside the values); in the data active means inhibition above about 52%
CCHF vOTU inh-2 = CCHFV vOTU protease inhibition, confirmation; inhibition, % at 11.5 µM; 1,900 compounds, 17% hits; Recombinant CCHFV vOTU, Pep-AMC fluorescence; shares compounds with CCHF vOTU inh-1
Of the large screens only hits and unclear results are named; the others gave an inactive call (follow-up assays come after a bar, where shown). Unless noted, no stated cut-off is given here; in the data, active means inhibition above about 30%; inactive means the rest.

Cc1ccc(Cc2c(-c3cccc(Br)c3)nc3ccc(C)cn23)cc1	none (no result: 3CLpro inhibitor, PrP UTR inh)
CCOC(=O)C1=C(C)OC2(O)c3ccccc3C(=O)C12O (stereo unspecified)	CCHF vOTU inh-1 103 (no result: PrP UTR inh) | CCHF vOTU inh-2 inactive
COc1cccc(NS(=O)(=O)c2ccc3c(c2)C2C=CCC2C(c2ccc(C(=O)O)cc2)N3)c1 (stereo unspecified)	CCHF vOTU inh-1 41.1 | CCHF vOTU inh-2 inactive
CCc1cccc(NC(=O)CN(C)S(=O)(=O)c2cccc3nsnc23)c1	CCHF vOTU inh-1 36 | CCHF vOTU inh-2 inactive
Cc1ccc(-c2nc3ccc(Cl)cn3c2Cc2ccccc2C(F)(F)F)cc1	CCHF vOTU inh-1 32 (no result: 3CLpro inhibitor, PrP UTR inh) | CCHF vOTU inh-2 inactive
O=C1Cc2ccccc2C(=O)N1CCc1ccccc1	CCHF vOTU inh-1 100 | CCHF vOTU inh-2 102
CCOc1cc(C(=O)NCc2ccncc2)cc(OCC)c1OCC	none
Nc1nc(Cl)cc(NCCc2ccc(O)cc2)n1	none
O=C(N/N=C\c1ccc([N+](=O)[O-])o1)c1cncc(Br)c1	CCHF vOTU inh-1 50 | CCHF vOTU inh-2 inactive
O=c1[nH]c2c(s1)C(c1ccco1)C1C3CCC(C3)C1S2 (stereo unspecified)	CCHF vOTU inh-1 32 | CCHF vOTU inh-2 inactive
Cc1cc(C(F)(F)F)nc(SCc2ccc(C(=O)O)o2)n1	CCHF vOTU inh-1 41 | CCHF vOTU inh-2 inactive
O=C(CSc1nnc(-c2ccncc2)o1)Nc1cc(F)ccc1F	none (no result: 3CLpro inhibitor)
COC1=C(Nc2ccc(OC)cc2)C(=O)c2ccccc2C1=O	CCHF vOTU inh-1 59 | CCHF vOTU inh-2 inactive
COc1cc(/C=N/Nc2nncn2N)ccc1OCc1c(C)no[n+]1[O-]	CCHF vOTU inh-1 97 | CCHF vOTU inh-2 inactive
CCC(NC(=O)CCc1c(C)c2cc3c4c(oc3cc2oc1=O)CCCC4)C(=O)O (stereo unspecified)	none
COC(=O)/C=C1\OCc2cc(OC)c(OC)cc21	CCHF vOTU inh-1 37 (no result: 3CLpro inhibitor, PrP UTR inh) | CCHF vOTU inh-2 inactive
COc1cc(/C=N/Nc2ccc(S(N)(=O)=O)cc2)cc(OC)c1OC	CCHF vOTU inh-1 30 | CCHF vOTU inh-2 inactive
CCCCNC(=O)C(NC(=O)Cc1cc(C(F)(F)F)cc(C(F)(F)F)c1)C(=O)c1ccccc1 (stereo unspecified)	CCHF vOTU inh-1 30 (no result: 3CLpro inhibitor, PrP UTR inh) | CCHF vOTU inh-2 inactive
Cc1ccc(NC(=O)c2cc(S(=O)(=O)N3CCCCC3)ccc2N2CCOCC2)cc1S(=O)(=O)N(C)C	none (no result: 3CLpro inhibitor)
Cc1nnc(N/N=C/c2cccc(C(F)(F)F)c2)n1N	CCHF vOTU inh-1 104.9 | CCHF vOTU inh-2 inactive
O=[N+]([O-])c1ccc(S(=O)(=O)Nc2nc(-c3ccccc3)cs2)cc1	none
O=c1/c(=C\c2ccc(O)cc2)sc2n1C(c1ccccc1)C(c1ccccc1)=NN=2 (stereo unspecified)	none
COc1ccc(-n2c(C)cc(/C=N/Nc3nnc(C)n3N)c2C)cc1	CCHF vOTU inh-1 91.1 | CCHF vOTU inh-2 inactive
O=C1C(=Cc2cn(-c3ccccc3)nc2-c2ccc(OCc3ccccc3)cc2)SC(=S)N1CCS(=O)(=O)O	CCHF vOTU inh-1 30 (no result: 3CLpro inhibitor, PrP UTR inh) | CCHF vOTU inh-2 inactive
Cc1ccc(S(=O)(=O)N2CCOC23CCN(C(=O)c2cc(Cl)ccc2Cl)CC3)cc1	none
COc1ccc(Cl)cc1NC(=O)CN(C)C(=O)c1cccc(-n2cnnn2)c1	none (no result: 3CLpro inhibitor)
Cc1cc(C)c2nc(N3C(=O)C(O)=C(C(=O)c4ccco4)C3c3cccc(O)c3)sc2c1 (stereo unspecified)	CCHF vOTU inh-1 36 (no result: 3CLpro inhibitor) | CCHF vOTU inh-2 inactive
CC1(Oc2cnc(Cl)c3ccccc23)CCN(Cc2ccc(-c3ccccn3)cc2)C1 (stereo unspecified)	none (no result: 3CLpro inhibitor, PrP UTR inh)
O=c1cc(-c2ccccc2)oc2cccc(O)c12	none (no result: 3CLpro inhibitor)
O=C(Nc1cccc(C(F)(F)F)c1)OCc1ccncc1	none (no result: 3CLpro inhibitor)
O=C(C1=C[C@@H](c2ccc3c(c2)OCO3)C[C@@H](OCc2ccc(CO)cc2)O1)N1CCOCC1	none
COC(=O)c1sccc1NC(=O)CC1C(=O)NCCN1C(=O)Nc1ccccc1 (stereo unspecified)	none
Cn1cc(CN2CCC(O)CC2)c(-c2ccc(Oc3ccccc3)cc2)n1	none
Cc1ccc([C@@H]2CC=C(C(=O)O)[C@H](c3ccc(Cl)cc3)N2S(=O)(=O)c2ccc(C)cc2)cc1	none (no result: 3CLpro inhibitor)
CCOCCCNc1ncnc2c1[nH]c1ccccc12	none
CCOC(=O)CSc1nc(-c2ccc(OC)cc2)ns1	CCHF vOTU inh-1 33 | CCHF vOTU inh-2 inactive
COc1ccccc1CNC(=O)CCN1C(=O)c2ccccc2C1=O	none

From PubChem BioAssay
